# Screening data as filed in PubChem.
# An excerpt weighted towards active compounds, which were near 3.3% of everything screened.
# TPT1 inh = blocks Candida albicans tRNA 2'-phosphotransferase | 300,000 tested, 0.81% active | inhibition, % at 5 µM | AID 1962 | recombinant caTPT1, FP RNA substrate dephosphorylation;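 active = inhibition above the mean of all tested compounds plus 3 SD, set per screening campaign, cut at about 24% in these data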;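 also: plate controls were DMSO alone for no effect and ferristatin control at 100 nM for full effect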
# CendR NRP1 mod = alters CendR peptide binding to human NRP-1 | O14786 | FAM-RPARPAR peptide binding to NRP-1, fluorescence polarization | inhibition, % at 25 µM | 360,000 tested, 0.85% active | AID 602438;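 active = inhibition or corrected inhibition above about 18%, plus a signal ratio from 0.5 to 1.5, limit read from the data, passing the limit was not always enough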
# Fh CTSL1 inh = counter-screen for PFM18AAP inhibitors: inhibitors of F. hepatica cathepsin L1; recombinant F. hepatica cathepsin L1, Z-Leu-Arg-MCA fluorescence; inhibition, % at 5.96 µM; 300,000 tested, 0.49% active; AID 1906;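 active = inhibition above the mean of all tested compounds plus 3 SD, set per screening campaign, cut at about 17% in these data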;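 also: 0% = plate median of test compound wells and 100% = 1 µM Z-Phe-Ala-diazomethylketone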
# Rpn11 block = Rpn11 (human) deubiquitinase inhibition. 360,000 tested, 0.59% active. human 26S proteasome, Ub4-pepOG fluorescence polarization; 20S core pre-blocked with epoxomicin. inhibition, % at 20 µM. O00487;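 active = inhibition at 20 µM, scaled to each plate's controls, above about 33%, limit read from the data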
# Target sequence (O00487 whole entry, looked up): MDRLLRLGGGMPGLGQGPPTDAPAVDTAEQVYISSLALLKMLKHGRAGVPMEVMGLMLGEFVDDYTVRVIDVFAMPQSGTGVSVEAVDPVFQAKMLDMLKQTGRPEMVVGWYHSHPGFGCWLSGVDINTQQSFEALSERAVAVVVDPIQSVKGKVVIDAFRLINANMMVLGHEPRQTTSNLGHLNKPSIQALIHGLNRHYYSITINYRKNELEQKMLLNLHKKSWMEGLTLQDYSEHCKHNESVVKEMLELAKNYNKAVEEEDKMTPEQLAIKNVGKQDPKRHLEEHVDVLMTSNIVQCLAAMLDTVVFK
# PHOSPHO1 inh = inhibitors of human PHOSPHO1 phosphatase; recombinant PHOSPHO1, absorbance phosphatase assay; Q8TCT1; 290,000 tested, 1.1% active; inhibition, % at 13.3 µM; in the data active = inhibition above about 60%
# Target sequence (Q8TCT1 whole entry, looked up): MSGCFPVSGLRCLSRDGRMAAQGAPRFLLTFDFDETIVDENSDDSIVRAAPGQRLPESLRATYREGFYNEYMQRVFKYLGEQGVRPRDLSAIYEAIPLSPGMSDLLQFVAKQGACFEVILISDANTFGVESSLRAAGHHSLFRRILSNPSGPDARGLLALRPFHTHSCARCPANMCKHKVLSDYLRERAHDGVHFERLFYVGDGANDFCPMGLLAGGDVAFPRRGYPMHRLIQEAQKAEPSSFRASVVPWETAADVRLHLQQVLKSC
# HNF4A DNA FP = change in binding of human HNF4 alpha to DNA | 360,000 tested, 0.3% active | P41235 | activity change, % at 10 µM | HNF4a-FITC DNA binding, fluorescence polarization, 1 h; in the data active = activity change above about 30%, passing the limit was not always enough
# Rpn11 inh conf = Rpn11 inhibition confirmation, single concentration | shares compounds with Rpn11 block | purified human 26S proteasome, Ub4-pepOG fluorescence polarization; proteasome pretreated with epoxomicin | inhibition, % at 20 µM | 1,900 tested, 29% active
# MMP-2 inh = MMP-2 (human) inhibition counter-screen | shares compounds with Rpn11 block | recombinant MMP-2, FRET peptide cleavage fluorescence | inhibition, % at 20 µM | 1,900 tested, 4% active;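 also: human MMP-2 activated beforehand with APMA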
# Thrombin inh = counter-screen for RPN11 inhibitors: inhibition of bovine thrombin. shares compounds with Rpn11 block. bovine thrombin cleavage of Ub4-pepOG, fluorescence polarization. inhibition, % at 20 µM. 1,900 tested, 13% active;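 active = mean inhibition at least 40% at 20 µM, or signal 3 deviations below plate average, so some actives read negative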;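 also: plate controls were thrombin with DMSO for no effect and buffer wells lacking thrombin for full effect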
# * marks the source's active call; other numbers are inactive results; nt = not tested or not shown. Rule as the data show it, unless noted: active = inhibition above about 40%; inactive = the rest.
SMILES,TPT1 inh,CendR NRP1 mod,Fh CTSL1 inh,Rpn11 block,PHOSPHO1 inh,HNF4A DNA FP,Rpn11 inh conf,MMP-2 inh,Thrombin inh
O=C(N/N=C/c1ccncc1)c1cccc(NC(=O)c2ccccc2Cl)c1,2,1,-1,-7,-12,1,nt,nt,nt
O=C(NC1CCCC1)C(c1ccccn1)N(Cc1ccccc1F)C(=O)c1csnn1 (centres undefined),0,0,-2,56*,22,4,-22,-21,-27
COc1cc(OC)c(/C=N/NC(=O)c2ccncc2)cc1Br,-3,6,0,1,-8,4,nt,nt,nt
Cc1ccc(Cl)cc1NC(=O)CCNC(=O)N1CC(=O)Nc2ccccc21,1,20,0,1,-22,0,nt,nt,nt
COCCCn1c(SCc2nc3ccccc3c(=O)[nH]2)nc2ccccc2c1=O,0,-45,11,105*,9,1,-13,-23,8
Cc1cc(C(F)F)nn1CC(=O)NCc1ccccc1F,2,-4,-4,-4,-24,4,nt,nt,nt
CCOc1ccc(OCCC(=O)Nc2ccc(F)cc2C)cc1,-1,8,0,-2,14,-2,nt,nt,nt
CC1C(=O)N(Cc2cn(Cc3ccco3)nn2)CCS(=O)(=O)N1Cc1ccc(-c2cccnc2)cc1 (centres undefined),nt,-40,nt,46*,nt,-3,-3,23,13
COc1ccc(/C=C2\SC(=O)N(CCNC(=O)Cc3coc4cc(OC)ccc34)C2=O)cc1,2,-12,1,2,-20,-3,nt,nt,nt
COc1ccc(C(=O)/C(C#N)=N/Nc2ccc([N+](=O)[O-])cc2)cc1,5,-29,7,34*,25,16,4,0,-29
O=C(N/N=C/c1cc([N+](=O)[O-])ccc1Cl)c1ccc2nc[nH]c2c1,1,6,5,69*,6,2,22,-7,2
Cc1nc2ccccc2c2oc(C(=O)N3CCC(N4CCCCC4)CC3)cc12,7,8,0,58*,-14,16,18,-36,2
COC(=O)C1=C(C)N(CCc2ccc(OC)c(OC)c2)C(=O)/C1=C\N(C)C,-1,-13,-4,60*,15,-1,-10,5,-11
O=C(C[C@H]1C=C[C@@H](NC(=O)Cc2cccnc2)[C@@H](CO)O1)NCc1ccc2c(c1)OCO2,nt,0,nt,nt,nt,3,nt,nt,nt
COc1ccc(Br)c(C(=O)OCC(=O)N2CCC(Cc3ccccc3)CC2)c1,nt,1,nt,-1,nt,3,nt,nt,nt
O=C1c2ccccc2C(=O)c2c1cccc2N1CCCC1,-6,12,6,-3,-29,-2,nt,nt,nt
O=C(N/N=C/c1cccc([N+](=O)[O-])c1)c1cccc(Br)c1,3,-2,-4,3,-7,-4,nt,nt,nt
CC(=O)N1C(=O)C2(NCC(C)N2)c2ccccc21 (centres undefined),nt,0,nt,1,nt,3,nt,nt,nt
CC(=O)c1cn(CC(=O)NCc2ccc3c(c2)OCO3)c2ccccc12,4,0,5,93*,-8,16,-16,-8,-16
Cc1c2cc[n+](CCN3CCCCC3)cc2c(C)c2c1[nH]c1ccc(O)cc12,nt,34*,nt,90*,nt,49,69*,42*,20
CCN1CCc2nc(NC(=O)C(c3ccccc3)c3ccccc3)sc2C1,19,-24,2,43*,8,6,10,-19,-3
CC1(C)CC(=O)C(N=Nc2cc(Cl)c(Cl)c(Cl)c2)=C(O)C1,-5,-30,5,0,3,1,nt,nt,nt
Cn1c(CCNC(=O)c2ccc(Cl)cc2)n[nH]c1=S,-3,-5,-2,41*,-65,0,8,0,-3
COc1cccc(-c2cc(C(=O)Nc3cc(C)on3)no2)c1,0,-2,6,59*,11,-5,31,32,-7
COc1ccc(OC)c(Nc2nc3nonc3nc2N2CCCC(C)C2)c1 (centres undefined),-3,-31,1,62*,-18,20,21,-19,-1
SMILES,TPT1 inh,CendR NRP1 mod,Fh CTSL1 inh,Rpn11 block,PHOSPHO1 inh,HNF4A DNA FP,Rpn11 inh conf,MMP-2 inh,Thrombin inh
N#Cc1cccc(NC(=O)CSc2sc3c(O)cc(=O)[nH]c3c2C#N)c1,0,-72,4,55*,24,-27,-4,-22,-17
O=Nc1c(O)c2ccccc2c2ccccc12,0,7,6,-8,nt,0,nt,nt,nt
CCC(=O)c1ccc(OCC(=O)OCC(=O)NCCCc2ccccc2)cc1,2,6,-9,0,nt,2,nt,nt,nt
Cc1ccc(S(=O)(=O)/N=C2/NC(=O)/C(=C/c3ccc(Br)o3)S2)cc1,16,-117,4,61*,21,12,28,-8,18
CC(C)Nc1nc(Cl)nc(NNC(=O)C(C)Oc2ccccc2)n1 (centres undefined),3,-10,0,0,21,-3,nt,nt,nt
O=C1N/C(=C/c2cccn2-c2ccccc2)C(=O)N1Cc1ccc(F)cc1,8,-12,3,42*,13,8,14,-25,-4
O=C(Cn1c(CCCO)nc2ccccc21)Nc1ccccc1-c1ccccc1,2,-2,-1,-1,22,1,nt,nt,nt
COc1ccc(-c2[nH]c(-c3ccc(SC)cc3)nc2SCC(=O)Nc2nccs2)cc1,-1,-106,2,71*,6,17,87*,27,63*
O=C(Nc1ccc2c(c1)CCC2)c1cc(S(=O)(=O)N2CCN(c3ccccc3)CC2)ccc1Cl,22,-54,5,64*,1,22,41*,14,-50
O=C(N/N=C/c1cccc([N+](=O)[O-])c1)c1ccc(Br)cc1,0,4,3,42*,65*,7,17,41*,1
COc1ccc(NC(=O)CCNS(=O)(=O)c2cc(Br)cnc2N)c(OC)c1,1,2,3,-2,47,-1,nt,nt,nt
CCOc1ccc(NC(=O)CN(C)C(=O)c2cc3c(s2)CCC3)cc1OCC,nt,-15,nt,4,nt,-53,nt,nt,nt
CC(C)Oc1ccc(CCC(=O)NNC(=O)CCC(=O)O)cc1,1,4,-1,0,10,1,nt,nt,nt
CC1Cc2ccccc2N1C(=O)c1ccc(N2CCCCC2)c([N+](=O)[O-])c1 (centres undefined),-2,0,-1,33*,-4,-2,-3,-3,-1
O=[N+]([O-])c1ccc(Sc2cccc3cccnc23)c([N+](=O)[O-])c1,1,7,1,71*,87*,-4,57*,-11,0
